In the supplement of paper PMC10981050:
Where a name gives a salt, the structure may show the parent alone.

System: OCI-AML2
Assay: cell viability relative to vehicle control; higher = less cytotoxic
Settings: 10 µM; SRSF2 genotype: wt/wt
Procedure, shortened: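 CRISPR-edited mutant clones and isogenic wild-type clones from four leukaemia lines were screened against Selleck bioactive, kinase and epigenetic probe libraries, with identity-inconsistent compounds excluded. Each compound was acoustically dispensed at a single 10 µM dose into 384-well plates holding 2000 cells in 50 µL medium per well. After 48 h the supernatant was removed and CellTiter-Glo luminescence was read. Viability was expressed as percent of the on-plate vehicle control and analysed in Genedata Screener.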

Compound	cell viability [%]
CCN(Cc1ccncc1)C(=O)C(CO)c1ccccc1 (centres undefined) [Tropicamide]	116
CN(C)C1CCN(C(=O)c2ccc(NC(=O)Nc3ccc(-c4nc(N5CCOCC5)nc(N5CCOCC5)n4)cc3)cc2)CC1	16.2
COc1cc2nc(N3CCN(C(=O)c4ccco4)CC3)nc(N)c2cc1OC [Prazosin HCl]	95.6
O=C(c1cccc(Br)c1)N1CCC(N2CCCC2)CC1	101
CC(=O)Oc1ccc2c(c1)Oc1cc(OC(C)=O)ccc1C21OC(=O)c2cc(C(=O)ON3C(=O)CCC3=O)ccc21.CC(=O)Oc1ccc2c(c1)Oc1cc(OC(C)=O)ccc1C21OC(=O)c2ccc(C(=O)ON3C(=O)CCC3=O)cc21	77.9
CC1(C)S[C@@H]2[C@H](NC(=O)Cc3ccccc3)C(=O)N2[C@H]1C(=O)O [Penicillin G Sodium]	109
CCOc1cc2ncc(C#N)c(Nc3ccc(F)c(Cl)c3)c2cc1NC(=O)/C=C/CN(C)C [Pelitinib (EKB-569)]	0.46
CC(C)=CCC[C@](C)(O[C@@H]1O[C@H](CO)[C@@H](O)[C@H](O)[C@H]1O)[C@H]1CC[C@]2(C)[C@@H]1[C@H](O)C[C@@H]1[C@@]3(C)CC[C@H](O)C(C)(C)[C@@H]3[C@@H](O[C@@H]3O[C@H](CO)[C@@H](O)[C@H](O)[C@H]3O[C@@H]3O[C@@H](C)[C@H](O)[C@@H](O)[C@H]3O)C[C@]12C [Ginsenoside Re]	107
C[C@H](CCC(=O)O)[C@H]1CC[C@H]2[C@@H]3[C@@H](O)C[C@@H]4C[C@H](O)CC[C@]4(C)[C@H]3CC[C@]12C [Ursodiol (Actigal Urso)]	99.7
CCCCOc1nc(N)c2c(n1)N(Cc1cccc(CN3CCCC3)c1)CC(=O)N2	90.6
CCOC(=O)[C@H](CCc1ccccc1)N[C@@H](C)C(=O)N1Cc2cc(OC)c(OC)cc2C[C@H]1C(=O)O [Moexipril HCl]	95.9
CS(=O)(=O)c1ccc(C2=C(c3ccccc3)C(=O)OC2)cc1 [Rofecoxib (Vioxx)]	98.8
CN(CCOc1ccc(CC2SC(=O)NC2=O)cc1)c1ccccn1 (centres undefined) [Rosiglitazone HCl]	105
Cc1cc(NC(=O)Nc2ccc(N(C)C)cc2)c2cc(F)cc(F)c2n1	94.9
CCN(CCCc1ccccc1)CCCc1ccccc1 [Alverine Citrate]	86.5
COc1ccc(C2CC(=O)c3c(O)cc(OC4OC(COC5OC(C)C(O)C(O)C5O)C(O)C(O)C4O)cc3O2)cc1OC (centres undefined) [Methyl-Hesperidin]	104
CNC(=O)CN1CCC(Oc2cc3c(Nc4cccc(Cl)c4F)ncnc3cc2OC)CC1	79.5
CC1OC(OC2C(CO)OC(OCC3OC(OC(=O)C45CCC(C)(C)CC4C4=CCC6C7(C)CCC(OC8OCC(O)C(O)C8O)C(C)(CO)C7CCC6(C)C4(C)CC5)C(O)C(O)C3O)C(O)C2O)C(O)C(O)C1O (centres undefined) [Hederacoside D]	103
C=C[C@@H]1C[C@]1(NC(=O)[C@@H]1C[C@@H](Oc2ncc(OC)c3ccc(Cl)cc23)CN1C(=O)[C@@H](NC(=O)OC(C)(C)C)C(C)(C)C)C(=O)NS(=O)(=O)C1CC1 [Asunaprevir]	110
C=C(Cc1ccccc1Cl)C(=O)OCC	101
O=C(O)C1=C(CSc2nnnn2CS(=O)(=O)O)CS[C@@H]2[C@H](NC(=O)[C@H](O)c3ccccc3)C(=O)N12 [Cefonicid sodium]	113
Fc1ccc(Cl)cc1-c1nc(Nc2ccncc2)c2nccnc2n1	103
Cc1cccc(Nc2nc(-c3ccncc3)cs2)c1	66.9
COc1cc([C@H]2OC[C@H]3[C@@H]2CO[C@@H]3c2ccc(O[C@@H]3O[C@H](CO)[C@@H](O)[C@H](O)[C@H]3O)c(OC)c2)ccc1O[C@@H]1O[C@H](CO)[C@@H](O)[C@H](O)[C@H]1O [Pinoresinol diglucoside]	109
C1=Cc2ccccc2Nc2ccccc21 [Iminostilbene]	92.6
O=C(O)CSc1nnc(Br)n1-c1ccc(C2CC2)c2ccccc12 [Lesinurad]	100
CCCCN(Cc1ccc(C(=O)NO)cc1)C(=O)Nc1ccccc1 [Nexturastat A]	7.67
CC(C)c1cc2c(N3CCN(C4=NCC(C)(C)S4)CC3)ncnc2s1 [MI-3 (Menin-MLL Inhibitor)]	45.1
Clc1ccc(CSC(Cn2ccnc2)c2ccc(Cl)cc2Cl)cc1 (centres undefined) [Sulconazole Nitrate]	45.1
